Screening results: PubChem, National Center for Advancing Translational Sciences (NCATS)
Tau fibril FP: inhibitors of human tau fibril formation; AID 1468; hit rate 0.39% among 280,000; P10636; Potency, µM (highest dose often 57.7 µM), for the others: at the highest dose activity, negative = inhibition, hits mostly inhibitors; K18 P301L tau heparin fibrillization, Alexa594 FP, 6 h; further: nearly all actives have a fitted effect of over 55% in size
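Recombinant K18 P301L […], labeled with Alexa 594 at 0.24 uM over 15 uM unlabeled; heparin inducer 20 uM final; 37 C, 6 hr; FP endpoint.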
TR SRC2 fluor cs: counter-screen for TRb-SRC2 inhibitors: fluorescence interference. TRb/SRC2 Texas Red total fluorescence interference. Potency, µM (top dose mostly 106 µM), inactives show at the top dose fluorescence change, negative = quenching. hit rate 0.29% among 280,000; active means well fitted curve in either direction with a large enough effect; inconclusive means small, poorly fitted or top-dose-only effect
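Human TRb ligand-binding domain at 0.6 uM with 20 nM Texas Red SRC2 peptide in Tris buffer containing 1 uM T3 and 5% DMSO, incubated with compound 5 h at ambient temperature. Total fluorescence (555/632 nm) calculated as parallel + 2 × perpendicular.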
Tau ThT inhib: inhibitors of human tau fibril formation, thioflavin T binding; P10636; recombinant tau K18 P301L, heparin-induced fibrillization, ThT fluorescence; Potency, µM (series often up to 57.4 µM), for inactives: at the top dose activity, negative = inhibition, most hits filed as inhibitors; hit rate 2.1% among 270,000; further: nearly all actives have a fitted effect of over 55% in size
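Fibril formation assay: tau K18 P301L at 15 uM with trace Alexa 594 label, heparin inducer 20 uM, pH 7 sodium acetate buffer, 37 C for 6 hr; endpoint ThT signal.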
Tau fluor counter: counter-screen for tau fibril formation inhibitors; Potency, µM (top dose mostly 57.7 µM), inactives show at the highest dose activity change, negative = decrease; AID 1463; tau K18 P301L Alexa594 fluorescence, heparin fibrillization; hit rate 0.93% among 280,000; further: nearly all actives have a fitted effect of over 55% in size
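Human tau K18 P301L (15 uM unlabeled, 0.24 uM Alexa 594-labeled) in 100 mM sodium acetate pH 7 with 20 uM heparin, 6 hr at 37 C. ThT 30 uM added, 1 hr ambient; Alexa 594 FP and total fluorescence read at 555/632 nm.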
RGS12 GoLoco inh: blocks human Gai1 binding to RGS12 GoLoco peptide, red readout. Potency, µM (top dose mostly 61.6 µM), for inactives: top-dose activity, negative = inhibition, actives largely listed as inhibitors. P63096. Gai1:RGS12 GoLoco peptide FP, rhodamine, 10 min. hit rate 0.44% among 230,000; active means well fitted inhibition curve with a large enough effect, not every such curve was filed as active; inactive means no such curve, though single readings can be large or run the other way; further: nearly all actives have a fitted effect of over 30% in size
TRb-SRC2 inh: disrupts binding of human TR beta to SRC2. TRbeta-SRC2 peptide binding, fluorescence polarization; receptor liganded with 1 µM T3. Potency, µM (top dose mostly 106 µM), for inactives: at the top dose activity change, negative = inhibition, usual class: inhibitors. hit rate 0.065% among 280,000;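 further: plate controls were bound peptide for no effect and peptide without receptor for full effect; nearly all actives have a fitted effect of over 50% in size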
Target sequence (P10828 whole entry, looked up): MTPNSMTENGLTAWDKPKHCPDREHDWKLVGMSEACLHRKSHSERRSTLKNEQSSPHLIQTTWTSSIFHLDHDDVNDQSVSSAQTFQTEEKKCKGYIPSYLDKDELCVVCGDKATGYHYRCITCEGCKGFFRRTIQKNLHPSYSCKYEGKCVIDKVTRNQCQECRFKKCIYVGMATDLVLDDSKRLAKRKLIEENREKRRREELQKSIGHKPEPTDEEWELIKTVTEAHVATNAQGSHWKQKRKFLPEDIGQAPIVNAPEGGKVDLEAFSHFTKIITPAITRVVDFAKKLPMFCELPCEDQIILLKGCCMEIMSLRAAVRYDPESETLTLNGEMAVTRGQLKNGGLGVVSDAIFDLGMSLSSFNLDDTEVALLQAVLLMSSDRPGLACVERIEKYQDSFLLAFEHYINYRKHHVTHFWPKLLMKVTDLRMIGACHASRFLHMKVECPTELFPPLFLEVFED
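Human TRb ligand-binding domain (0.6 uM) is mixed with 20 nM Texas Red SRC2 peptide and 1 uM T3; after compound addition and 5 hr at ambient temperature, polarization is measured and normalized to unbound and bound controls.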
Active calls of the source: *; ? = inconclusive; / = not tested or not shown; ! = a repeat was not active; [ ] = another dose, or the depositor's remark. Rows were chosen to be rich in hits. Some 3.2% of all compounds tested hit in one or more screens of this group. Unless noted, the call rests on the fitted dose curve; in most records, active means well fitted curve in the direction sought with a large enough effect; inconclusive means small, poorly fitted or top-dose-only effect, or another doubt; inactive means no such curve, though single readings can be large; an effect the other way counts as inactive or inconclusive. Unless noted, on the % scale 0 is the no-effect control and ±100 the full control effect; potency means the concentration at half of the fitted maximal effect.

SMILES	Tau fibril FP	TR SRC2 fluor cs	Tau ThT inhib	Tau fluor counter	RGS12 GoLoco inh	TRb-SRC2 inh
O=C(/C=C/c1ccc(O)cc1)c1ccc(O)cc1O	7.6%	-8.1%	10µM*	?	5.4%	14.4%
COc1ccc2c(c1)Cc1sc(NC(=O)c3cccnc3)nc1-2	?	-4.3%	7.94µM*	?	3.3%	-16.6%
CCOc1ccc(Nc2nc(C)c(NC(=O)c3cccc(F)c3)c(Nc3ccc(OCC)cc3)n2)cc1	10.4%	-2.2%	?	7.94µM*[quencher]	/	6.4%
Cc1ccc2nc3sc(C(=O)Nc4ccc(N5CCOCC5)cc4)c(N)c3cc2c1	10.2%	-5.9%	2µM*	?	10.4%	-0.4%
Cc1ccccc1N=C/C=C1\N(C)c2ccccc2C1(C)C	10.2%	44.7µM*[fluorescent]	?	18.7%	208.8%	?
Cc1cccc(N=Nc2ccc(O)c3ncccc23)c1	?	-3.0%	2µM*	-26.5%	4.3%	3.2%
COC(=O)CCC(=O)OC1(C)C(=O)C2=CN(CC3CC3)C(c3ccc(OC)cc3)=CC2=C(Br)C1=O (stereo unspecified)	?	-3.5%[11.2 µM]	11.2µM*!	-3.6%[11.6 µM]	23.2%[14.2 µM]	4.3%[11.2 µM]
COc1ccc(C2CC(c3ccccc3)Oc3ccc(C(C)(C)C)cc32)cc1 (stereo unspecified)	/	1.3%	/	/	/	-6.9%
COc1ccc(/C=C/C(=O)c2ccc(O)cc2O)cc1	-15.2%	-6.3%	11.2µM*	?	-0.1%	3.0%
Oc1cccc2ccc(SSc3ccc4cccc(O)c4n3)nc12	/	/	/	/	-0.5%[14.2 µM]	/
Cc1oc2ncn(C)c(=O)c2c1C(=O)NC(C)c1ccccc1 (stereo unspecified)	-14.2%	0.282µM*[quencher]	-1.3%	-10.0%	/	-29.5%
CC(C)=CCC/C(C)=C/C=C/C(C)=C/C=C/C(C)=C/C=C/C=C(C)/C=C/C=C(C)/C=C/C=C(\C)CCC=C(C)C	/	0.0%	/	/	3.1%	-0.4%
O=[N+]([O-])c1ccc(O)c(/C=N/n2cnnc2)c1	-6.9%	-3.5%	-11.6%	-6.6%	-3.7%	-11.9%
COc1cccc(C2CC(=O)NC(SC)=C2C#N)c1 (stereo unspecified)	0.1%	-0.7%	-11.1%	-8.1%	3.7%	-2.2%
COc1ccc(-c2nnc3n2N=C(c2ccccc2OC)CS3)c(OC)c1	/	-0.6%	/	/	/	0.9%
CC[C@H](C)[C@H](NC(=O)[C@H](Cc1ccc(O)cc1)NC(=O)[C@H](Cc1cnc[nH]1)NC(=O)[C@H](CCCNC(=N)N)NC(=O)[C@H](CC(C)C)NC(=O)[C@H](C)NC(=O)[C@H](CO)NC(=O)[C@H](Cc1ccc(O)cc1)NC(=O)[C@H](Cc1ccc(O)cc1)NC(=O)[C@H](CCCNC(=N)N)NC(=O)[C@H](C)NC(=O)[C@H](CCSC)NC(=O)[C@H](CC(=O)O)NC(=O)[C@H](CCC(=O)O)NC(=O)[C@H](C)NC(=O)[C@@H]1CCCN1C(=O)[C@H](C)NC(=O)[C@H](CC(=O)O)NC(=O)[C@H](CCC(=O)O)NC(=O)CNC(=O)[C@@H]1CCCN1C(=O)[C@H](CC(N)=O)NC(=O)[C@H](CC(=O)O)NC(=O)[C@@H]1CCCN1C(=O)[C@H](CCCCN)NC(=O)[C@H](CO)NC(=O)[C@@H]1CCCN1C(=O)[C@@H](N)Cc1ccc(O)cc1)C(=O)N[C@@H](CC(N)=O)C(=O)N[C@@H](CC(C)C)C(=O)N[C@@H](CC(C)C)C(=O)N[C@H](C(=O)N[C@@H](CCCNC(=N)N)C(=O)N1CCC[C@H]1C(=O)N[C@@H](CCCNC(=N)N)C(=O)N[C@@H](Cc1ccc(O)cc1)C(N)=O)[C@@H](C)O	/	2.5%	/	/	/	5.7%
CCOc1cc(CNCCSc2nnnn2C)cc(Cl)c1OCc1ccc(Cl)cc1	-2.4%	20µM*[quencher]	?	?	/	-11.8%
O=C(/C=C/c1ccccc1)Nc1sc2c(c1C(=O)O)CCC2	-1.8%	-5.6%	10µM*	?	9.5%	4.3%
COc1ccc(-c2cnnc(N/N=C/c3ccc(O)c(O)c3)n2)cc1	?	-7.2%	2.51µM*	?	-5.9%	12.8%
C=C1C(=O)OC(CCCCCCCC)C1C(=O)O (stereo unspecified)	/	-2.0%	/	/	/	-25.3%
CC(C)[C@H](N)C(=O)N[C@@H](CCC(N)=O)C(=O)NCC(=O)N[C@@H](CCC(=O)O)C(=O)N[C@@H](CCC(=O)O)C(=O)N[C@@H](CO)C(=O)N[C@@H](CC(N)=O)C(=O)N[C@@H](CC(=O)O)C(=O)N[C@@H](CCCCN)C(=O)O	/	-4.2%	/	/	/	-7.5%
Cc1cc(N2CCN(C)CC2)nc2ccc(NC(=O)Nc3ccc(F)cc3F)cc12	?	-4.4%	?	15.8µM*[quencher]	/	-6.1%
CCc1ccc(NS(=O)(=O)c2ccc3[nH]cc(C(=O)NC4CCCC4)c(=O)c3c2)cc1	11.2µM*	-1.8%	6.6%	?	/	-0.4%
CC[C@@H]1Cn2c(c3nc(-c4cc(Cl)cc(Cl)c4Cl)nc-3n(C)c2=O)N1	-2.0%	-1.5%	-22.7%	-26.8%	7.4%	-0.2%
O=C(Nc1cccc(-c2cnc3ccccc3n2)c1)c1ccccc1	-7.3%	-0.8%	-2.0%	-8.8%	4.1%	0.9%
